Source: PubChem
TDP1 cell CPT: growth inhibition of DT40 Tdp1-/-;hTDP1 cells with camptothecin (screen for TDP1 inhibitors); chicken DT40 Tdp1-/-;hTDP1 cells + 20 nM CPT, ATP luminescence, 48 h; Potency, µM (doses to about 46.2 µM), usual class: inhibitors; 12% of 420,000 active; AID 686979; also: nearly all actives have a fitted effect of over 55% in size
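Chicken DT40 Tdp1-/- cells complemented with human TDP1, 400 cells/well, exposed to compounds plus 20 nM camptothecin for at least 48 h at 37 C; viability read as ATP content by CellTiter-Glo luminescence.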
IL-1B inflam inh: blocks inflammasome-driven IL-1 beta release | THP-1 LPS/ATP IL-1B secretion, AlphaLISA, 16 h; active compounds read low | activity change, % at 57.5 µM | 4.7% of 360,000 active; in the data active = activity change below about -50%; inconclusive = mostly about -30% to -49%
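Secreted IL-1B measured by AlphaLISA bead assay after 16 h compound exposure of THP-1 cells; compounds (final up to 57.5 uM) added 1 h before LPS (250 ng/mL) and ATP (1.25 mM) stimulation; lower signal means less secretion.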
Six1-Eya2 inh: blocks human Six1 binding to Eya2; activity change, % (no concentration beside the values); Q15475+O00167; AlphaScreen GST-Six1/His-Eya2 binding, biochemical; active compounds read low; 0.56% of 360,000 active; AID 651725; in the data active = activity change below about -65%; inconclusive = mostly about -30% to -63%
Target sequence (O00167 whole entry, looked up): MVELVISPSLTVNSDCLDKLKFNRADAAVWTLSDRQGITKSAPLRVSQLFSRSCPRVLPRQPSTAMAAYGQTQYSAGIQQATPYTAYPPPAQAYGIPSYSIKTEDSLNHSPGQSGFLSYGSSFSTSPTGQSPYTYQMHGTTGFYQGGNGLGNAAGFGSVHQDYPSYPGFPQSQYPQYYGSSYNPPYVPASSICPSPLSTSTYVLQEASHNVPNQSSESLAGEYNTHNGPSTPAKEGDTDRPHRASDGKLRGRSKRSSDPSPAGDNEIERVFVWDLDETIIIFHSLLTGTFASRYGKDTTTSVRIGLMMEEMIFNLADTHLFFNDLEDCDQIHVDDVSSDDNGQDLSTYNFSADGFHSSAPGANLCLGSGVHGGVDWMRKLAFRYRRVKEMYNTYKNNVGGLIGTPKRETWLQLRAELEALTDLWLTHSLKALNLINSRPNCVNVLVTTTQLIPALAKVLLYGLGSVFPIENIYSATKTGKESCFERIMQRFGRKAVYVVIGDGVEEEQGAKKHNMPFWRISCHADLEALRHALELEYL
Target sequence (Q15475 whole entry, looked up): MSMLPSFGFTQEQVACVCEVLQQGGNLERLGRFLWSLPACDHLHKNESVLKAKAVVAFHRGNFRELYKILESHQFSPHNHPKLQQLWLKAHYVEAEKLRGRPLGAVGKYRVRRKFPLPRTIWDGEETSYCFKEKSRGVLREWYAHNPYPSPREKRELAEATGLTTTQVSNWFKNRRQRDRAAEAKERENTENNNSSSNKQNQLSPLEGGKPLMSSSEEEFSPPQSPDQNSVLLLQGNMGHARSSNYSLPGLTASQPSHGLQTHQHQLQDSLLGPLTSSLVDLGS
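AlphaScreen with GST-Six1 and His-Eya2 (5X mix: 250 nM and 500 nM), glutathione donor and nickel acceptor beads; buffer 50 mM Tris pH 8.0, 300 mM NaCl, 1 mM TCEP; 1 h at 37 C in the dark.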
CtBP-E1A inh: inhibitors of CtBP/E1A interaction; AlphaScreen GST-E1A/His-CtBP binding, 1536-well; active compounds read low; activity change, % (concentration not given with the values); 0.49% of 340,000 active; AID 651724; in the data active = activity change below about -65%; inconclusive = mostly about -30% to -63%
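AlphaScreen with 125 nM GST-E1A and 125 nM His-CtBP (5X stocks) in Tris pH 8.0, 300 mM NaCl, BSA, Tween 20, TCEP. Compounds preincubated 2 h at 37 deg C, then glutathione donor/nickel acceptor beads added for 1 h at 37 deg C in dark.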
TDP1 inh: TDP1 (human) enzyme inhibition; recombinant TDP1, AlphaScreen DNA substrate cleavage; Potency, µM (top dose mostly 130 µM), hits mostly inhibitors; 0.28% of 350,000 active; also: nearly all actives have a fitted effect of over 40% in size
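Compounds were preincubated with Tdp1 (1 nM final) for 15 min at room temperature before substrate (15 nM final) started a 5 min reaction; beads (10 ug/ml final) were then added for 10 min before AlphaScreen detection.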
DT40 TDP1 no CPT: qHTS for Inhibitors of human tyrosyl-DNA phosphodiesterase 1 (TDP1): qHTS in cells in absence of CPT; Potency, µM (series often up to 46.2 µM), actives largely listed as inhibitors; 15% of 420,000 active; DT40 Tdp1-/- hTDP1 cells, no CPT, ATP luminescence, 48 h; also: nearly all actives have a fitted effect of over 55% in size
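Chicken DT40 Tdp1-/- cells stably complemented with human TDP1 were seeded at 400 cells/well with DMSO in place of 20 nM camptothecin. After compound pinning, cells grew at least 48 hr at 37 °C; viability read by CellTiter-Glo luminescence.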
Each line names hits and unclear results; the compound was inactive in the other large screens. An excerpt weighted towards active compounds, which were near 18% of everything screened. Unless noted, calls follow the shape of the dose curve; as a rule, active = well fitted curve in the direction sought with a large enough effect; inconclusive = small, poorly fitted or top-dose-only effect, or another doubt; inactive = no such curve, though single readings can be large; an effect the other way counts as inactive or inconclusive.

COc1ccccc1C(=O)CC(=O)C(=O)Nc1cccc([N+](=O)[O-])c1C	TDP1 cell CPT 16µM, DT40 TDP1 no CPT 12µM (no result: TDP1 inh)
COc1cc(C(=O)N/N=C/C2CC=CCC2)cc(OC)c1OC (stereo not drawn)	none
Cc1cccc(CNS(=O)(=O)c2csc(C(N)=O)c2)c1	TDP1 cell CPT inconclusive (no result: CtBP-E1A inh)
CCN1/C(=N\N)c2cccc3cccc1c23	TDP1 cell CPT inconclusive, Six1-Eya2 inh inconclusive, DT40 TDP1 no CPT 20.6µM
CCN(C(=O)COC(=O)CCCc1c[nH]c2ccccc12)c1c(N)n(Cc2ccccc2)c(=O)[nH]c1=O	TDP1 cell CPT inconclusive (no result: TDP1 inh)
CCn1c2ccccc2c2cc(N=C3SC(CC(=O)Nc4ccccc4)C(=O)N3C)ccc21 (stereo not drawn)	DT40 TDP1 no CPT inconclusive
COc1ccc(C(=O)Nc2nc(-c3nnn(-c4cc(OC)ccc4OC)c3C)ns2)cc1	TDP1 cell CPT 16.4µM, DT40 TDP1 no CPT 16.4µM (no result: IL-1B inflam inh, Six1-Eya2 inh, CtBP-E1A inh)
CC1CCN(C(=O)CSc2nc3c(c(=O)n2C)SC(C)C3)CC1 (stereo not drawn)	TDP1 cell CPT inconclusive, DT40 TDP1 no CPT 21µM
CCOC(=O)C1(CCC(C)C)CC(CSc2nc3ccccc3[nH]2)OC1=O (stereo not drawn)	TDP1 cell CPT 12µM, DT40 TDP1 no CPT 18µM
CCOC(=O)N1CCN(C(=O)c2ccc3c(c2)N(C)C(=O)/C(=C\c2ccc(OCC)c(OC)c2)S3)CC1	TDP1 cell CPT inconclusive, IL-1B inflam inh inconclusive, DT40 TDP1 no CPT 16µM
CC(C)NC(=O)C1(C)CCN1CCC(=O)c1ccccc1 (stereo not drawn)	TDP1 cell CPT 13µM, DT40 TDP1 no CPT 13µM (no result: TDP1 inh)
O=C(Cn1cc(SCc2ccc(F)cc2)c2ccccc21)N1CCOCC1	TDP1 cell CPT inconclusive, DT40 TDP1 no CPT 16µM
CC(CCc1ccccc1)NC(=O)c1ccccc1C(=O)O (stereo not drawn)	none (no result: TDP1 inh)
CC(c1ccccc1)N1CC(C(=O)N2CCN(c3ccccc3)CC2)CC1=O (stereo not drawn)	none
CCC(C(=O)NCCC1=CCCCC1)n1nc(C)c2c(C)n(-c3ccccc3)nc2c1=O (stereo not drawn)	TDP1 cell CPT inconclusive, DT40 TDP1 no CPT 26µM
CC/C(=N/N=C(\CC)c1ccccc1)c1ccccc1	DT40 TDP1 no CPT inconclusive
Cc1cccc(C)c1NC(=O)NCCSc1snnc1C	none
Cn1c(-c2ccccn2)[n+](C)c2ccccc21	none
Cc1ccc(CN2CCN(C3CCN(S(=O)(=O)c4ccc(C)cc4)CC3)C(=O)C2=O)cc1	none (no result: IL-1B inflam inh, Six1-Eya2 inh, CtBP-E1A inh)
O=C(Cn1cc([N+](=O)[O-])ccc1=O)NCC1COc2ccccc2O1 (stereo not drawn)	DT40 TDP1 no CPT inconclusive
Cc1ccc2c(c1)C=CC(C#N)N2C(=O)c1ccccc1 (stereo not drawn)	TDP1 cell CPT 1.6µM, DT40 TDP1 no CPT 1.8µM
Cc1nc(C(=O)Nc2ccc(Cl)cc2Cl)nn1-c1cc(OC(C)C)c(Cl)cc1Cl	TDP1 cell CPT inconclusive, DT40 TDP1 no CPT inconclusive
CN(C)c1ncnc2c1ncn2[C@H]1CN(Cc2ccc(Cl)cc2)C[C@@H](CO)O1	TDP1 cell CPT inconclusive (no result: TDP1 inh)
Cc1ccc2[nH]c(=O)c(CN(Cc3cccs3)Cc3nnnn3Cc3ccccc3)cc2c1	IL-1B inflam inh inconclusive, DT40 TDP1 no CPT inconclusive
COc1ccccc1CN(C)C(=O)CSc1nnc(C2CC2)n1C1CC1	TDP1 cell CPT inconclusive, DT40 TDP1 no CPT 16.4µM
COc1ccc(C2(C)C(C#N)C(=O)NC(=O)C2C#N)cc1 (stereo not drawn)	DT40 TDP1 no CPT 2.3µM (no result: TDP1 inh)
CCOc1ccc(NC(=O)N2CCC(n3c(=O)[nH]c4ccccc43)CC2)cc1	TDP1 cell CPT inconclusive, IL-1B inflam inh inconclusive, DT40 TDP1 no CPT inconclusive
CCC(C)NC(=O)c1cn(CC)c2cc(N3CCN(C(=O)c4ccco4)CC3)c(F)cc2c1=O (stereo not drawn)	TDP1 cell CPT 16µM, DT40 TDP1 no CPT 13µM
